Among the data in PubChem BioAssay (NCI) are growth values, retold here.

Molecules are shown by their SMILES. This is part of a sample that, as a whole, favours compounds with a hit. Of some 83,000 tested, about 20% had one in any assay.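 In brief: 96-well plates, 48 h treatment, single concentration, percent growth endpoint.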 Unmarked numbers belong to inactive results. Calls of active or inactive are those of the source. How the source made its calls: active means growth percent below 10; inactive means the rest.

Some test systems named below: NCI-H23 lung; NCI-H226 lung; NCI-H322M lung; HOP-62 NSCLC; NCI-H460 lung; HOP-92 NSCLC; NCI-H522 lung; A549/ATCC NSCLC; 786-0 renal; COLO 205 colon; DU-145 prostate; K-562 leukemia; MALME-3M melanoma; MDA-MB-231 breast; RXF 393 renal; SF-268 CNS; SF-295 CNS; SF-539 CNS; UACC-257 melanoma; M14 melanoma.
What all share (test): NCI-60 one-dose screen, 48 h (100 = growth as untreated, 0 = no growth, -100 = all killed)
Holding throughout (settings): 10 µM unless noted

For `O=C(Nc1ccc(-n2cc(-c3ccncc3)c(-c3ccc(Cl)c(O)c3)n2)cc1)N1CCOCC1`, the growth in the assay with NCI-H23 lung was 111%; with NCI-H226 lung, 103%; in the assay with NCI-H322M lung, 106%; with HOP-62 NSCLC it was 95.7%; in the assay with NCI-H460 lung it was 103%; with HOP-92 NSCLC it was 90.6%. Moreover, the growth is 94% in the assay on NCI-H522 lung; 111% in the assay on A549/ATCC NSCLC; 101% with 786-0 renal; 97.4% in the assay with COLO 205 colon; 109% in the assay with DU-145 prostate; 89.9% in the assay with K-562 leukemia. Moreover, the growth was 92.1% in the assay on MALME-3M melanoma; 105% with MDA-MB-231 breast; 135% with RXF 393 renal; 99.9% in the assay with SF-268 CNS; 96.4% in the assay with SF-295 CNS; 92.7% in the assay on SF-539 CNS. Besides, the figures for the growth with UACC-257 melanoma and in the assay with M14 melanoma were 109% and 97%, respectively.

Turning to `Cc1ccc(C(=NN=C(N)N)c2ccc(C)cc2)cc1`, the growth in the assay on NCI-H23 lung was -14.5% (active); with NCI-H226 lung, 12.3%; in the assay on NCI-H322M lung, 30.5%; in the assay on HOP-62 NSCLC, 13.1%; in the assay on NCI-H460 lung it was 2.86% (active); in the assay with HOP-92 NSCLC, -0.938% (active). Besides, the growth with NCI-H522 lung is -13.8% (active); in the assay with A549/ATCC NSCLC, 11.1%; in the assay with 786-0 renal, -25% (active); in the assay with COLO 205 colon, -83.2% (active); in the assay with DU-145 prostate, -16.6% (active); in the assay on K-562 leukemia, 5.03% (active). For the same molecule, the growth is 40.4% with MALME-3M melanoma; -11.3% (active) in the assay on MDA-MB-231 breast; -16.1% (active) in the assay with RXF 393 renal; 16.7% in the assay with SF-268 CNS; 0.547% (active) in the assay on SF-295 CNS; -2.53% (active) in the assay on SF-539 CNS. In addition, the growth is 25.9% in the assay on UACC-257 melanoma and -74.7% (active) with M14 melanoma.

On to `c1coc(-c2c3ccc(=[N+]4CCCCC4)cc-3oc3cc(N4CCCCC4)ccc23)c1`, for which the growth is -84.6% (active) in the assay on NCI-H23 lung; -86.1% (active) with NCI-H226 lung; -85.1% (active) in the assay on NCI-H322M lung; -81.1% (active) in the assay with HOP-62 NSCLC; -71.5% (active) with NCI-H460 lung; -68.1% (active) in the assay on HOP-92 NSCLC. The growth is -86.4% (active) in the assay with NCI-H522 lung; -57.9% (active) in the assay with A549/ATCC NSCLC; -93.2% (active) with 786-0 renal; -70.1% (active) with COLO 205 colon; -96.2% (active) with DU-145 prostate; -49.9% (active) in the assay with K-562 leukemia. Further, the growth in the assay with MALME-3M melanoma is -71.9% (active); in the assay on MDA-MB-231 breast, -56.5% (active); in the assay on RXF 393 renal, -93.8% (active); in the assay on SF-268 CNS, -83.4% (active); in the assay on SF-295 CNS, -75.2% (active); in the assay on SF-539 CNS, -93.3% (active). In addition, the growth was -75.4% (active) in the assay on UACC-257 melanoma and -94.3% (active) with M14 melanoma.

In the case of `Nc1n[nH]c2cc(F)c([C@@H]3Nc4c(F)cc5[nH]ncc5c4[C@H]4C5CCC(C5)[C@@H]34)cc12` (stereo not given in full), the growth is 25.5% in the assay on NCI-H23 lung; 46.3% with NCI-H226 lung; 57% with NCI-H322M lung; 27.9% in the assay with HOP-62 NSCLC; 2.33% (active) in the assay with NCI-H460 lung; 33.8% in the assay with HOP-92 NSCLC. Moreover, the growth was 14.9% in the assay with NCI-H522 lung; 19.4% in the assay with A549/ATCC NSCLC; 29.2% with 786-0 renal; -8.08% (active) in the assay on COLO 205 colon; -0.222% (active) in the assay with DU-145 prostate; 11.6% in the assay on K-562 leukemia. Further, the growth in the assay with MALME-3M melanoma was 46.3%; in the assay with MDA-MB-231 breast it was 15.5%; in the assay with RXF 393 renal, 41.3%; in the assay on SF-268 CNS it was 10.5%; in the assay with SF-295 CNS, 15%; in the assay with SF-539 CNS it was 4.53% (active). For the same molecule, the growth in the assay on UACC-257 melanoma is 72.4%; with M14 melanoma, 21.2%.

With `COc1cccc(-c2nc3sccn3c2-c2ccnc(NCCNS(=O)(=O)c3cccc(F)c3)c2)c1`, the growth with NCI-H23 lung is 33.7%; in the assay with NCI-H226 lung it was 22.9%; in the assay with NCI-H322M lung, 73.2%; with HOP-62 NSCLC it was 55.3%; in the assay with NCI-H460 lung, 28.8%; in the assay on HOP-92 NSCLC it was 18.3%. Moreover, the growth in the assay on NCI-H522 lung is 40.9%; in the assay with A549/ATCC NSCLC, 27.2%; in the assay with 786-0 renal, 48.1%; in the assay with COLO 205 colon, 25.8%; in the assay with DU-145 prostate, 29.7%; in the assay on K-562 leukemia, 19%. The growth in the assay on MALME-3M melanoma was 46.6%; with MDA-MB-231 breast, 64.6%; in the assay with RXF 393 renal, 39.9%; with SF-268 CNS it was 37.8%; in the assay with SF-295 CNS, 15.5%; in the assay with SF-539 CNS, 70.7%. In addition, the values for the growth in the assay with UACC-257 melanoma and in the assay on M14 melanoma were 44.6% and 33.3%, respectively.

`COc1ccc2[nH]c(O)c(/C=c3/cc4c(c(-c5cc(OC)c(OC)c(OC)c5)n3)=Nc3ccccc3-4)c2c1`: the growth in the assay with NCI-H23 lung is 50.7%; with NCI-H226 lung, 67.1%; in the assay on NCI-H322M lung it was 92.6%; in the assay with HOP-62 NSCLC it was 86.2%; in the assay on NCI-H460 lung, 71.6%; with HOP-92 NSCLC, 39.8%. The growth in the assay with NCI-H522 lung was 50.4%; in the assay on A549/ATCC NSCLC, 72.5%; in the assay on 786-0 renal it was 67.1%; with COLO 205 colon it was 59.4%; with DU-145 prostate, 73.9%; with K-562 leukemia, 31.7%. The growth in the assay on MALME-3M melanoma was 94.8%; in the assay on MDA-MB-231 breast, 31.7%; with RXF 393 renal, 43.1%; in the assay on SF-268 CNS, 72.9%; with SF-295 CNS, 76.9%; in the assay with SF-539 CNS, 84.1%. For the same molecule, the growth in the assay on UACC-257 melanoma was 88.5%; with M14 melanoma it was 49.2%.

In the case of `CCCCCCCCn1ccc2cc(NC(=O)Cn3cc(CN4CCCC4)nn3)ccc21`, the growth in the assay with NCI-H23 lung is 87.3%; in the assay with NCI-H226 lung, 95.5%; in the assay with NCI-H322M lung, 49.5%; with HOP-62 NSCLC, 74%; in the assay with NCI-H460 lung, -64.5% (active); in the assay on HOP-92 NSCLC, 28%. Also, the growth was 52.3% with NCI-H522 lung; 40.2% in the assay with A549/ATCC NSCLC; 16.8% in the assay on 786-0 renal; -81.4% (active) in the assay on COLO 205 colon; 66.9% in the assay on DU-145 prostate; 2.29% (active) with K-562 leukemia. Also, the growth is -63.3% (active) with MALME-3M melanoma; 11.6% in the assay with MDA-MB-231 breast; 44.6% in the assay on RXF 393 renal; 46.2% with SF-268 CNS; -68.3% (active) with SF-295 CNS; 78.9% with SF-539 CNS. The growth was 51.6% with UACC-257 melanoma and -66.5% (active) in the assay on M14 melanoma.

For `COc1ccccc1CNCCCN1C(=O)c2ccc3c4c(ccc(c24)C1=O)C(=O)N(CCCNCCCCN)C3=O`, the growth was -38.6% (active) with NCI-H23 lung; -56.5% (active) in the assay on NCI-H226 lung; -10.1% (active) in the assay on NCI-H322M lung; -31% (active) in the assay with HOP-62 NSCLC; -46.2% (active) with NCI-H460 lung; -16% (active) with HOP-92 NSCLC. The growth with NCI-H522 lung was -84% (active); in the assay with A549/ATCC NSCLC it was -65% (active); in the assay on 786-0 renal, 0.16% (active); in the assay with COLO 205 colon, -81.5% (active); in the assay with DU-145 prostate, -71.1% (active); in the assay on K-562 leukemia, 3.21% (active). Also, the growth in the assay on MALME-3M melanoma was -80.7% (active); with MDA-MB-231 breast, 9.4% (active); with RXF 393 renal, -80.9% (active); in the assay on SF-268 CNS it was 0.101% (active); with SF-295 CNS, 0.192% (active); in the assay with SF-539 CNS it was -75.3% (active). The growth in the assay with UACC-257 melanoma is -71.8% (active); in the assay with M14 melanoma, -80.2% (active).
